Screening results deposited in PubChem BioAssay by National Center for Advancing Translational Sciences (NCATS).
D1 potentiator: potentiators of human D1 dopamine receptor; P21728; 360,000 compounds, 0.036% hits; AID 504651; HEK293 TREx D1 cells, calcium flux, dopamine EC20 potentiation; potentiation, % at 10 µM; in the data active means potentiation above about 30%; further: 0% is about no effect
D1 ag: human D1 receptor agonism; 360,000 compounds, 1% hits; HEK293 T-REx D1 cells, calcium flux, agonist mode; activation, % at 2 µM; AID 504660; in the data active means activation above about 30%; further: 0% is about no effect
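Tetracycline-induced HEK293 TREx D1 cells, force-coupled to calcium signalling, were dye-loaded with a no-wash calcium kit. Compound was pin-added after a 10 s baseline. Fluorescence was read kinetically at 1 cycle/s for 180 s, with calcium rises flagged as agonism.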
DRD3 agonist: agonists of human D3 dopamine receptor. P35462. D3R DiscoveRx beta-arrestin cells, luminescence, 90 min. max activation, %. 410,000 compounds, 0.58% hits; in the data active means max activation above about 30%; further: 0% is about no effect
Target sequence (P35462 whole entry, looked up): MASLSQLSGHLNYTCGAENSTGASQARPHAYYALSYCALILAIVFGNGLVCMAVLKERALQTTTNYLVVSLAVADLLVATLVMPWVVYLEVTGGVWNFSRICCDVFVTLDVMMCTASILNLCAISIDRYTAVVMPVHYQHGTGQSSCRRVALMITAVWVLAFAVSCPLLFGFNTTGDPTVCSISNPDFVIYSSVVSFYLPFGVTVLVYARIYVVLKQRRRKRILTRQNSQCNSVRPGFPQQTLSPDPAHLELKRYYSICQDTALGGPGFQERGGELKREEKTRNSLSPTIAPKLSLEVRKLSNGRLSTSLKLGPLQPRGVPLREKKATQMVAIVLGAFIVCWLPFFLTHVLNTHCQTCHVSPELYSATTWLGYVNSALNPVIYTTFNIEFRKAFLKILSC
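Agonist mode: compounds and dopamine controls were applied to plated cells for 90 min at 37 degrees C after an overnight attachment at 1500 cells/well. Luminescent read-out followed 30 - 60 minutes at room temperature with DiscoveRx detection reagent.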
D3 antag: D3 dopamine receptor (human) antagonism; P35462; 360,000 compounds, 2.5% hits; D3R cells, DiscoveRx beta-arrestin luminescence, antagonist mode; active compounds read low; AID 652054; max response, negative = inhibition, %; in the data active means max response below about -50%; further: on the % scale 0 is the no-effect control and ±100 the full control effect
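Cells expressing the human receptor were seeded at 1500 cells/well, incubated overnight at 37 degrees C in 5% CO2, then exposed to library compounds with dopamine controls for 90 minutes at 37 degrees C before luminescent detection.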
D1 antagonist: antagonists of human D1 dopamine receptor; 360,000 compounds, 3.2% hits; AID 504652; HEK293 TREx D1 cells, calcium flux, dopamine EC80; active compounds read low; activity change, negative = inhibition, % at 10 µM; in the data active means activity change below about -30%; further: on the % scale 0 is the no-effect control and ±100 the full control effect
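After overnight tetracycline induction at 30 C, force-coupled D1 HEK293 cells took up a no-wash calcium dye at room temperature. Compounds were added and monitored 180 s, and the response to EC80 dopamine was then recorded.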
* = called active by the depositor; ? = inconclusive; . = no result shown; ! = not active in a repeat. An excerpt weighted towards active compounds, which were near 6.1% of everything screened.

SMILES | D1 potentiator | D1 ag | DRD3 agonist | D3 antag | D1 antagonist
COC(=O)c1ccc(C23CC4(C2)[C@H](CN(Cc2cccnc2)[C@@H]4c2ccccc2)C3c2ccccc2)cc1 (some centres not stated) | -4 | 3 | 47* | -28 | -4
Cc1ccc(CNC(=O)CCC(=O)N2CC3CCCN3c3ccccc32)cc1 (configuration not stated) | -3 | 0 | -12 | . | 12
COc1ccc(NC(=O)C2CCCO2)cc1 (configuration not stated) | -6 | 0 | 2 | -14 | 0
CC(C)c1ccc2c(c1)NC(c1ccc(F)cc1)=NC(c1cccs1)=N2 | 4 | 0 | 3 | . | 7
CCCC1=NN2C(=N)/C(=C\c3ccc(SCc4ccco4)o3)C(=O)N=C2S1 | -3 | 63* | 3 | -11 | 3
COc1ccc(NC(=O)CSc2nnnn2C)c([N+](=O)[O-])c1 | -3 | -1 | -3 | 5 | 2
CC(=O)C1=C(c2ccc(Br)cc2)C(=O)c2ccccc2C1=O | -1 | 1 | -13 | -87* | 14
O=C(Nc1ccc(Br)cc1F)N1CCC2(CC1)Oc1ccccc1C(=O)N2Cc1ccccc1F | 4 | 4 | 0 | . | 7
Cc1ccc2nc(-c3cccc(SC4CCCCC4)c3)c(NCc3ccccc3)n2c1 | . | . | 5 | 58 | .
COc1ccc(NCc2cc3cc4c(cc3n(CC(=O)Nc3ccc(C)c(C)c3)c2=O)OCO4)cc1 | 0 | 19 | -1 | . | -3
O=C(c1cccc(Cl)c1)N1CCC(c2nc3ccccc3[nH]2)CC1 | 1 | 0 | 5 | -1 | -7
O=c1c2cc(F)ccc2sn1-c1ccc(F)cc1 | -3 | 8 | -2 | 2 | .
Cc1ccc(CN(Cc2cccn2-c2nnc(N3CCCC3=O)s2)C(=O)Nc2ccccc2Cl)cc1 | -3 | 2 | -7 | . | -69*
Cc1ccc(C(=O)NC(=S)NNC(=O)COc2ccccc2C)cc1 | 2 | 31* | -2 | ? | 3
Cc1cccc(NC(=O)Cn2cc(C(=O)C3CCCCC3)c3ccccc32)c1 | -7 | 14 | 2 | . | -30*
O=C(Nc1ccc(Cl)cc1)Nc1ccc2c(c1)N1CCN=C1S2 | -7 | 11 | -5 | -1 | 0
CC(=O)c1ccc(NC(=O)/C=C/c2ccc(C)cc2)cc1 | -5 | 4 | -13 | -13 | -9
CC(CCc1ccccc1)NC(=O)CN(C)Cc1ccc(F)cc1 (configuration not stated) | -1 | 2 | -13 | -5 | -2
Oc1ccc(C(=S)N2CCN(Cc3ccccc3)CC2)cc1 | -3 | 4 | -6 | -7 | -12
Cc1ccc(NC(=O)C2(C)CCN2C(=O)CC(c2ccccc2)c2ccccc2)cc1 (configuration not stated) | . | . | 67* | -25 | .
O=c1oc2cc(O)ccc2cc1-c1nc2c(s1)CCc1ccccc1-2 | -10 | 283* | 0 | 84 | -23
OC(COc1ccccc1)CN1CCOCC1 (configuration not stated) | 0 | -1 | 11 | 13 | -16
CC1=NN(C(=O)c2ccc(Cl)cc2)C(O)(c2ccccc2)C1 (configuration not stated) | -4 | 2 | 9 | 28 | 4
COc1cccc(-c2ccc(NC(=O)C3CCCN(Cc4cnn(C)c4C)C3)cc2)c1 (configuration not stated) | -5 | 19 | -9 | 2 | 3
COCC(=O)NC1CCN(CC(=O)Nc2ccc(OC)cc2[N+](=O)[O-])CC1 | -2 | 0 | 0 | 8 | -38*
SMILES | D1 potentiator | D1 ag | DRD3 agonist | D3 antag | D1 antagonist
O=[N+]([O-])c1ccc(-n2ccnc2)cc1 | -9 | 2 | -7 | 10 | -38*
CCNc1ccc2noc3c2c1C(=O)c1ccccc1-3 | 3 | 313* | 2 | 29 | -44*
Cc1cc(/C=C2\SC(=S)NC2=O)c(C)[nH]1 | 6 | 33* | 11 | -23 | 8
COC(=O)c1ccc(NC(=O)CC2C(=O)N(c3ccc(Cl)cc3)C(=O)N2Cc2cccs2)cc1 (configuration not stated) | -3 | 1 | 6 | . | -13
Cc1cccnc1C(NC(=O)C1CCN(Cc2cn(C)c3ccccc23)CC1)c1ccc(Cl)cc1 (configuration not stated) | . | . | -23 | -65* | .
CCOc1ccccc1/C=N/NC(=O)c1cccc(S(=O)(=O)N2CCOCC2)c1 | 15 | 3 | -19 | -63* | -13
CCCn1c2ccccc2c2nc3ccccc3nc21 | 2 | 1 | -1 | 0 | -6
Cc1sc2ncnc(N3CCC(C(=O)NNC(=O)COc4ccccc4F)CC3)c2c1C | 3 | 5 | 34* | 10 | -40*
CCOC(=O)C1=C(O)/C(=C\c2cc(C)n(-c3ccccc3F)c2C)N=C1C | -4 | 4 | -4 | -14 | 0
COc1ccc(C(=O)OC(C(=O)c2ccccc2)c2ccccc2)cc1 (configuration not stated) | -8 | 13 | -2 | 15 | -30*
Nc1c(C(=O)Nc2ccc(F)cc2)sc2nc(-c3cccs3)cc(C(F)(F)F)c12 | -2 | 265* | 0 | . | -44*
COc1ccc(N2Cc3cccc(C(=O)Nc4ccc(F)cc4)c3C2=O)cc1 | -3 | -2 | 5 | . | 7
CC1CCC2(CC1)NC(=O)N(CC(=O)NC(C)c1ccc(F)c(F)c1)C2=O (configuration not stated) | -4 | 1 | 1 | -2 | -35*
CNc1nc(NCc2ccccc2)c2sccc2n1 | . | . | 6 | 7 | .
COc1ccc(CCNC(=O)C2CC(c3cc(C(F)(F)F)cc(C(F)(F)F)c3)=NO2)cc1 (configuration not stated) | -3 | 10 | 33* | 5 | 35
COc1ccc(S(=O)(=O)NC(N)=NCCc2ccccc2OC)cc1 | -6 | 2 | 6 | -2 | -53*
Cc1cc(/C=C2\SC(=S)NC2=O)c(C)n1-c1cccc(O)c1 | -1 | 34* | -4 | ? | 1
CC1(C)[C@@H](O)CC[C@]2(C)[C@H]3C(=O)C=C4[C@@H]5C[C@@](C)(C(=O)O)CC[C@]5(C)CC[C@@]4(C)[C@]3(C)CC[C@@H]12 | 1 | 2 | 18 | 0 | 28
Cc1cc2nc(-c3ccc(OCc4ccc(F)cc4)cc3)cc(C(F)(F)F)n2n1 | -4 | 0 | 3 | . | -10
O=C(CNC(=O)c1cccc(Br)c1)N/N=C/c1cc(Br)cc(Br)c1O | -4 | 10 | -30 | -71* | 9
CCC(CC)C(=O)Nc1nnc(S(=O)(=O)N2CCCCCC2)s1 | 5 | 7 | -1 | -16 | 0
Cc1c(C#N)c(N)nc2c3c(sc12)NC(=O)CC3c1ccc(F)cc1 (configuration not stated) | -7 | 1 | 3 | 50 | -31*
O=C(NN=C1CCCCCC1)c1cc2ccccc2cc1O | -5 | 8 | 8 | -2 | 3
CCc1ccccc1NC(=S)NC1CC2CCCC(C1)N2Cc1cccs1 (configuration not stated) | -7 | 4 | -35 | -76* | 3
